The list is not random: actives were taken first. Their share in the collection is about 21%.
Cycloheximide cs = counter-screen for Shiga toxin inhibitors: cycloheximide protein synthesis inhibition; cell reporter, cycloheximide protein synthesis inhibition counterscreen; max response, %; hit rate 12% among 300,000; AID 2314; in the data active = max response mostly above about 13%, no sharp cut-off; inactive = mostly below about 14%; also: read at 38.3 µM for the half of the compounds with a filed dose; 0% is about no effect
Shiga inhibitor = inhibitors of Shiga toxin in Vero cells; Vero cells, Shiga toxin protein synthesis inhibition reporter; AID 2315; inhibition, % at 38.7 µM; hit rate 9.2% among 290,000; in the data active = inhibition mostly above about 28%, no sharp cut-off; inactive = mostly below about 43%; also: 0% is about no effect
Pf growth 48h = inhibits P. falciparum growth in the first generation, 48 h. P. falciparum luciferase growth in erythrocytes, 48 h. Potency, µM (series often up to 28.7 µM), without a hit: top-dose activity change, negative = inhibition, most hits filed as inhibitors. AID 504832. hit rate 5.9% among 310,000; also: potency is read from the fitted curve at half-maximal effect; % is scaled to controls: 0 for no effect and ±100 for the full control effect
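Compounds are pin-transferred into medium, infected erythrocytes (2% hematocrit, 0.1% parasitemia final) are added, and plates sit one parasite generation at 37 C in 5% CO2. Detection reagent is then added and luminescence measured.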
AMA1-RON2 inh = inhibitors of Plasmodium falciparum AMA1-RON2 interaction | AID 720542 | AlphaScreen AMA1-biotinylated RON2 peptide binding | Potency, µM (series often up to 58.2 µM), inactives show at the highest dose activity change, negative = inhibition, actives largely listed as inhibitors | hit rate 0.2% among 360,000;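 also: potency is read from the fitted curve at half-maximal effect; 0% = vehicle wells and -100% = peptide control; nearly all actives have a fitted effect of over 45% in size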
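AMA1 (3D7) with his tag at 25 nM final met compounds first, then biotinylated RON2 peptide at 25 nM; detection used donor plus acceptor beads, 10 µg/mL apiece, read by AlphaScreen after 30 min at room temperature.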
HCV inh = inhibitors of hepatitis C virus infection | Huh7.5.1 HCVcc-Cre infection, luciferase reporter, 44 h | Potency, µM (top dose mostly 41.8 µM), for inactives: top-dose activity change, negative = inhibition, usual class: inhibitors | hit rate 3.4% among 340,000; also: potency is read from the fitted curve at half-maximal effect; % is scaled to controls: 0 for no effect and ±100 for the full control effect
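Compounds are dispensed onto cells plated 4 h earlier at 1,000 per well, with HCVcc-Cre virus (about 0.5 moi) added next. Following 44 h of culture, luminescent signal is measured for 15 sec after 15 min with substrate at room temperature.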
Pf growth 96h = P. falciparum growth inhibition at 96 hours. Potency, µM (highest dose often 28.7 µM), inactives show at the top dose activity change, negative = inhibition, actives largely listed as inhibitors. hit rate 6.9% among 320,000. P. falciparum luciferase reporter growth, 96 h; also: potency is read from the fitted curve at half-maximal effect; % is scaled to controls: 0 for no effect and ±100 for the full control effect
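Infected RBCs, 2% Hct / 0.05% parasitemia final; luciferase-reporter P. falciparum; cpd 96 h, 37 C, 5% CO2; luciferase detection reagent; luminescence.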
An asterisk follows results filed as active. Unless noted, calls follow the shape of the dose curve; as a rule, active = well fitted curve in the direction sought with a large enough effect; inconclusive = small, poorly fitted or top-dose-only effect, or another doubt; inactive = no such curve, though single readings can be large; an effect the other way counts as inactive or inconclusive.

Results for CN(C)c1ccc(C2CC(=O)C=C(Nc3ccccc3N)C2)cc1 (stereo not given) ?
Cycloheximide cs: 40*; Shiga inhibitor: 68*; Pf growth 48h: 32%; AMA1-RON2 inh: -15%; HCV inh: 4%; Pf growth 96h: 28%

What do the screens show for `CC(C)C[C@H](NC(=O)[C@@H]1CCC(=O)N1)C(=O)N[C@@H](Cc1ccc(O)cc1)C(=O)N[C@@H](CCC(=O)O)C(=O)N[C@@H](CC(N)=O)C(=O)N[C@@H](CCCCN)C(=O)N1CCC[C@H]1C(=O)N[C@@H](CCCN=C(N)N)C(=O)N[C@@H](CCCN=C(N)N)C(=O)N1CCC[C@H]1C(=O)N[C@@H](Cc1ccc(O)cc1)C(=O)O`?
Cycloheximide cs: -8; Shiga inhibitor: -11

What do the screens show for `O=C(Nc1cc(Br)c(O)c(Br)c1)c1cccc(NC(=O)c2ccco2)c1`?
Cycloheximide cs: -4; Pf growth 48h: inconclusive; AMA1-RON2 inh: -8%; HCV inh: 2%; Pf growth 96h: 7.4µM*

What do the screens show for `Cc1ccc(NC(=O)C(=O)NCc2ccccn2)cc1`?
Cycloheximide cs: 29*; Shiga inhibitor: 87*; Pf growth 48h: 220%; AMA1-RON2 inh: 9%; HCV inh: 18%; Pf growth 96h: 13%

Results for CCc1ccc(NC(=O)CSc2nc(=O)n(CCCN3CCOCC3)c3c2CCC3)cc1 ?
Pf growth 48h: inconclusive; AMA1-RON2 inh: 1%; HCV inh: inconclusive; Pf growth 96h: inconclusive

How did COc1ccc(NC(=O)CN2C(=O)NC(C)(C3CC3)C2=O)cc1S(=O)(=O)N1CCCCC1 (stereo not given) do in these assays?
Pf growth 48h: inconclusive; AMA1-RON2 inh: -11%; HCV inh: inconclusive; Pf growth 96h: inconclusive

What do the screens show for `COc1cc(CCC(=O)Nc2ncc(C)s2)cc(OC)c1OC`?
Cycloheximide cs: -6; Shiga inhibitor: -7; Pf growth 48h: -10%; AMA1-RON2 inh: -2%; HCV inh: -22%; Pf growth 96h: -3%

How did COc1cccc(-c2ncc3ccccc3c2COC(=O)c2ccco2)c1 do in these assays?
Pf growth 48h: -22%; AMA1-RON2 inh: -12%; HCV inh: -6%; Pf growth 96h: -9%

Results for COc1ccc(N2CCN(CCNC(=O)c3c(C)cc(=O)oc3C)CC2)cc1 ?
Cycloheximide cs: -4; Shiga inhibitor: -5; Pf growth 48h: 12µM*; AMA1-RON2 inh: -13%; HCV inh: -2%; Pf growth 96h: inconclusive

What do the screens show for `COc1cccc(N2CCN(c3c4c(nc5ncnn35)CCC4)CC2)c1`?
Cycloheximide cs: -2; Shiga inhibitor: -9; Pf growth 48h: inconclusive; AMA1-RON2 inh: -5%; HCV inh: inconclusive; Pf growth 96h: 13µM*

Results for CC(O)[C@@]1(O)CC[C@H]2[C@@H]3CC[C@H]4C[C@@H](O)CC[C@]4(C)C3=CC[C@@]21C (stereo not given in full) ?
Pf growth 48h: inconclusive; AMA1-RON2 inh: 1%; HCV inh: 9%; Pf growth 96h: 37%

What do the screens show for `COCCNC(=O)C1(C)CCCN(C(=O)c2cc(OC)c(OC)c(OC)c2)C1` (stereo not given)?
AMA1-RON2 inh: 4%

What do the screens show for `COC(=O)c1cn(Cc2ccccn2)c(=O)c2ccccc12`?
Cycloheximide cs: 5; Shiga inhibitor: -12; Pf growth 48h: inconclusive; AMA1-RON2 inh: -11%; HCV inh: -10%; Pf growth 96h: -20%

Results for CCSC1=C(C#N)C(c2cccs2)C(C(=O)OC)=C(C)N1 (stereo not given) ?
Cycloheximide cs: -2; Shiga inhibitor: -13; AMA1-RON2 inh: 22%; HCV inh: -15%; Pf growth 96h: -39%

How did O=C(CSc1nc(=O)n2ccccc2n1)N1CCCCCC1 do in these assays?
Pf growth 48h: -21%; AMA1-RON2 inh: -2%; HCV inh: 26%; Pf growth 96h: 3%

What do the screens show for `COc1ccc(C2CC(=O)N(C)c3ccccc3S2)cc1OC` (stereo not given)?
Cycloheximide cs: 57*; Shiga inhibitor: 149*; Pf growth 48h: 82%; AMA1-RON2 inh: 9%; HCV inh: 2%; Pf growth 96h: inconclusive

How did COC(=O)c1cn(CC(=O)NCc2ccco2)c2ccccc12 do in these assays?
Cycloheximide cs: 15*; Shiga inhibitor: 50*; Pf growth 48h: 41%; AMA1-RON2 inh: -17%; HCV inh: -7%

Results for COCC(=O)N1CCC(n2nccc2NC(=O)CCOc2ccccc2)CC1 ?
Cycloheximide cs: 24*; Shiga inhibitor: 36*; Pf growth 48h: -2%; AMA1-RON2 inh: 1%; HCV inh: inconclusive; Pf growth 96h: 12µM*

Results for CCc1cc2c(=O)c(-c3cscn3)coc2c(CN(C)C)c1O ?
Cycloheximide cs: -3; Shiga inhibitor: -5; Pf growth 48h: 12µM*; AMA1-RON2 inh: 3%; HCV inh: -7%; Pf growth 96h: inconclusive

What do the screens show for `CCN(CC)CCN1C(=O)c2oc3ccccc3c(=O)c2C1c1ccccc1` (stereo not given)?
Cycloheximide cs: 35*; Shiga inhibitor: 35; Pf growth 48h: inconclusive; AMA1-RON2 inh: 9%; HCV inh: 9%; Pf growth 96h: inconclusive

What do the screens show for `O=C(O)CCn1c(SCCOc2ccccc2)nc2ccccc21`?
Cycloheximide cs: 14*; Pf growth 48h: 17%; AMA1-RON2 inh: -3%; HCV inh: 18%; Pf growth 96h: 12µM*

Results for Cc1ccc(OC(=O)COc2ccccc2C)c(-n2nc3ccccc3n2)c1 ?
Cycloheximide cs: 43*; Shiga inhibitor: 69*; Pf growth 48h: inactive; AMA1-RON2 inh: 17%; HCV inh: -15%; Pf growth 96h: -6%

Results for NNC(=O)c1cccc(COc2ccc3c(c2)CCC3)c1 ?
Cycloheximide cs: 206*; Shiga inhibitor: 196*; Pf growth 48h: 257%; AMA1-RON2 inh: 53%; HCV inh: 0%; Pf growth 96h: 259%

What do the screens show for `Cc1cc(O)ccc1Nc1nc(-c2sc(N)nc2C)cs1`?
Cycloheximide cs: -2; Shiga inhibitor: 7; Pf growth 48h: -12%; AMA1-RON2 inh: 8%; HCV inh: inconclusive; Pf growth 96h: 9%

How did COc1ccc(COc2cc(-c3cccc(OC)c3)nc3ccc(NC(=O)c4cccnc4)cc23)cc1 do in these assays?
Cycloheximide cs: 2; Shiga inhibitor: -7; Pf growth 48h: 2.9µM*; AMA1-RON2 inh: -2%; HCV inh: inconclusive; Pf growth 96h: 2.3µM*

How did CC(NC(=O)c1cc(COc2cccc(C(F)(F)F)c2)on1)c1nccs1 (stereo not given) do in these assays?
Cycloheximide cs: 43*; Shiga inhibitor: 57*; Pf growth 48h: 15%; AMA1-RON2 inh: 13%; HCV inh: -10%; Pf growth 96h: 33%

How did CC[C@H](C)[C@H](NC(=O)[C@H](CCC(=O)O)NC(=O)CNC(=O)[C@H](CCCCN)NC(=O)[C@H](CCC(=O)O)NC(=O)[C@H](CCSC)NC(=O)[C@H](CCSC)NC(=O)[C@H](CCSC)NC(=O)[C@H](CCC(=O)O)NC(=O)CNC(=O)[C@H](CO)NC(=O)[C@H](CO)NC(=O)[C@H](CO)NC(=O)[C@@H](N)CC(N)=O)C(=O)N[C@@H](CCCCN)C(=O)O do in these assays?
Cycloheximide cs: 1; Shiga inhibitor: -6

What do the screens show for `CCOc1cc(/C=N/O)cc(Br)c1OCC`?
Cycloheximide cs: -3; Shiga inhibitor: -8; Pf growth 48h: 3%; AMA1-RON2 inh: -3%; HCV inh: inconclusive; Pf growth 96h: 4%

What do the screens show for `CCn1cc(C(=O)O)c(=O)c2cc(F)c(N3CCN(C(=S)NC(=O)c4c(OC)cccc4OC)CC3)cc21`?
Cycloheximide cs: -3; Shiga inhibitor: -17; Pf growth 48h: inconclusive; AMA1-RON2 inh: 15%; HCV inh: -28%; Pf growth 96h: -2%

What do the screens show for `COc1ccc(CCN2CC(C(=O)NCc3cccc4[nH]ccc34)CCC2=O)cc1` (stereo not given)?
Cycloheximide cs: 1; Shiga inhibitor: 5; Pf growth 48h: -16%; AMA1-RON2 inh: -9%; HCV inh: 1%; Pf growth 96h: 9.3µM*

Assay outcomes from PubChem.
